Data from the supplement of paper PMC4723716.

System: Plasmodium falciparum NF54 gametocytes
Assay: viability index relative to DMSO control (fraction); higher = less gametocyte killing
Details: 12.5 µM, incubation time: 72 h
How it was run: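 The viability index expresses each well's gametocyte particle count relative to the plate mean of solvent-only wells. Stage I–V P. falciparum NF54 gametocytes (0.50% gametocytemia, 1.25% hematocrit, 40 µl of serum-containing medium) were exposed to compound at 12.5 µM for 72 hr at 37°C under low oxygen in 384-well plates. They were stained for 20 min with 5 µl of 5 µM MitoTracker Red CMXRos, and 5 µl was then transferred into 40 µl of 500 nM dye in serum-free medium for imaging of three fields 30 min later.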

[1] = gametocyte stage: Stage I viability index
[2] = gametocyte stage: Stage II viability index
[3] = gametocyte stage: Stage III viability index
[4] = gametocyte stage: Stage IV viability index
[5] = gametocyte stage: Stage V viability index

SMILES	viability index [1]	viability index [2]	viability index [3]	viability index [4]	viability index [5]
O=C(Nc1ccc(C23CC4CC(CC(c5ccccc5)(C4)C2)C3)cc1)c1cccs1	0.939	0.824	0.986	0.744	1.14
COc1ccc(CNC(=O)c2cc3c(=O)n4ccccc4nc3n(CCc3ccccc3)c2=N)cc1	0.254	0.499	0.826	0.946	1.01
CCOC(=O)C1(Cc2ccccc2)CCN(Cc2cccc(OC)c2O)CC1	0.0586	0.0716	0.404	0.522	0.649
CCOC(=O)c1c(C)n(-c2ccccc2)c2ccc(OC(=O)c3cc(OC)c(OC)c(OC)c3)cc12	1.05	0.724	0.947	0.987	1.05
Cc1cc(C=C2SC(=Nc3ccccc3)N(C3CCCC3)C2=O)c(C)n1-c1ccc(Cl)cc1	1.05	1.03	1.03	0.894	0.879
Cc1ccc(-c2cc3c(SCC(=O)Nc4cc(C(F)(F)F)ccc4Cl)nccn3n2)cc1	1.03	0.896	1.11	0.921	0.791
Clc1cc(Br)ccc1-c1ccc(CNCC2CCNCC2)o1	0.0166	0.0135	0.0099	0.0152	0.033
O=C(Nc1ccc(F)c(Cl)c1)Nc1ccc(Cl)c(Cl)c1	0.0409	0.0309	0.0835	0.17	0.165
COc1cc(-c2nc(-c3ccccc3)c(-c3ccccc3)[nH]2)cc(OC)c1O	0.0446	0.247	0.358	0.532	0.221
COc1ccc2c(c1)C1(Nc3ccccc3-c3nc4ccccc4n31)C(=O)N2 (stereo not given)	0.0265	0.00483	0.017	0.0608	0.033
CC(C)c1ccc(CNCC(O)c2ccccc2)cc1 (stereo not given)	0.032	0.118	0.492	0.568	0.648
O=C(CCl)NCCOc1ccc(Cl)cc1Cl	0.732	0.629	0.813	0.769	0.675
CN(C)c1ccc(C=Cc2nc(=O)c3ccccc3o2)cc1	0.611	0.713	0.82	0.921	0.835
Cc1cc(N2CCCC2)nc(Nc2ccc(NC(=O)CCc3ccccc3)cc2)n1	0.0734	0.0508	0.261	0.345	0.13
CCOc1ccccc1NC(=O)CN1CCN(C(=O)c2ccco2)CC1	1.06	1	1.07	0.959	1.1
Cc1cc(NC(=O)c2cccc(C(F)(F)F)c2)n(-c2nc(-c3ccc4c(c3)OCO4)cs2)n1	1.26	0.943	1.1	0.951	0.956
CC(C)(C)c1ccc(C2CC3=Nc4ccccc4N(C(=O)c4ccccc4Cl)C(c4ccc(F)cc4)C3=C(O)C2)cc1 (stereo not given)	0.278	0.223	0.472	0.503	0.429
CC(C)(C)c1ccc2c(c1)CN(Cc1ccc(Cl)cc1)CO2	0.12	0.192	0.385	0.633	0.442
Cn1c(=O)c2cc(C(=O)NCCCN3CCCCCC3)sc2c2ccccc21	1.01	0.857	0.926	0.957	0.725
CCn1nc(-c2ccc(C(=O)OC)cc2)nc2c(=O)n(C)c(=O)nc1-2	0.15	0.284	0.103	0.0365	0.044
c1ccc(C2=Nc3ccccc3N=C(c3ccccc3)c3ccccc32)cc1	0.0839	0.0541	0.0543	0.123	0.0909
N#Cc1nc(Cc2cccc3ccccc23)oc1N1CCN(C(c2ccccc2)c2ccccc2)CC1	1.12	0.93	1.23	0.968	1.16
Cc1ccc(S(=O)(=O)c2c(COC(=O)c3cccc(C)c3)c(-c3ccccc3)nn2C)cc1	0.982	0.881	0.943	0.769	0.922
OC(Cn1nnc2ccccc21)Cn1c2ccc(Br)cc2c2cc(Br)ccc21 (stereo not given)	0.634	0.684	1.04	0.972	1.21
CCOC(=O)C1=CN(C)C=C(C(=O)OCC)C1c1cc(Br)c(OCC)c(OC)c1	0.042	0.0216	0.0421	0.161	0.117
CC(C)(C)c1ccc(O)c(CNC2CCCCC2)c1	0.256	0.329	0.482	0.571	0.462
Clc1ccc2c(N3CCCC3)ccnc2c1	0.241	0.491	0.915	0.93	1.14
CCN(CC)S(=O)(=O)c1ccc(-c2csc(Nc3ccc(C)c(C)c3)n2)cc1	0.544	0.506	0.532	0.733	0.352
CCc1c(C)c(=N)c2ccccc2n1C	0.725	1.01	1.24	0.988	0.791
COc1ccc(C(O)(CCC(C)C)C(CN2CCOCC2)c2ccc(Cl)cc2)cc1 (stereo not given)	1.2	0.843	1.12	1	0.922
